# Measurements published in PubChem BioAssay (NCI).
# The panel holds about 79,000 compounds, 15% with a hit somewhere; the sample as a whole holds those more often. Unmarked numbers belong to inactive results. Active and inactive are the calls of the source. Cut-off read from the data, not from the text of the source: active = growth inhibition above about 70%; inactive = the rest. Where a SMILES comes first, the peptide text is derived from it. The star is where a group is joined. Trt = c1ccc(C(c2ccccc2)(c2ccccc2)*)cc1; Cbz = O=C(OCc1ccccc1)*
# Key:
# [1] = NCI Yeast Anticancer Drug Screen. Data for the rad50 strain (AID 155);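 note: 0% = growth of vehicle-only cultures of the same strain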; conditions: S. cerevisiae rad50 strain growth inhibition, active compounds read high
# Procedure, shortened: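 Genetically altered yeast (DNA repair pathway); compound treatment; growth inhibition vs vehicle ctrl.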
# [2] = NCI Yeast Anticancer Drug Screen. Data for the mec2-1 strain (AID 157); conditions: S. cerevisiae mec2-1 strain, active compounds read high
# Procedure, shortened: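 Compounds were applied to mec2-1 yeast cells. Their growth was then compared with that of vehicle-treated cultures to give growth inhibition.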
# [3] = NCI Yeast Anticancer Drug Screen. Data for the sgs1 mgt1 strain (AID 161);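 note: 0% = growth of cultures given vehicle only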; conditions: S. cerevisiae sgs1 mgt1 strain, active compounds read high
# Procedure, shortened: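 Growth of a repair-deficient yeast mutant was monitored after compound treatment and expressed as inhibition relative to vehicle-treated cultures.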
# [4] = NCI Yeast Anticancer Drug Screen. Data for the cln2 rad14 strain (AID 165);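 note: 0% = growth equal to vehicle treated cultures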; conditions: S. cerevisiae cln2 rad14 strain, active compounds read high
# Procedure, shortened: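 Strain: cln2 rad14 yeast, altered in cell cycle control and DNA damage repair. Read-out: growth inhibition vs vehicle.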
# [5] = NCI Yeast Anticancer Drug Screen. Data for the bub3 strain (AID 167); conditions: S. cerevisiae bub3 mutant strain, active compounds read high
# Procedure, shortened: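 Yeast carrying a defined mutation is treated with each compound, and growth is compared with that of vehicle-exposed cells to give inhibition.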
# [6] = NCI Yeast Anticancer Drug Screen. Data for the mlh1 rad18 strain (AID 175); conditions: S. cerevisiae mlh1 rad18 strain growth inhibition, active compounds read high
# Procedure, shortened: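 A repair-deficient yeast strain is exposed to test compound, and growth is scored relative to vehicle-treated controls.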
# [7] = at 5.0 µM (retest, dose inferred, filed as 0.5)
# [8] = at 50.0 µM (retest, dose inferred, filed as 5.0)
Structure (SMILES),"growth inhibition [1, 7]","growth inhibition [1, 8]",growth inhibition ([1]; at 50.0 µM),"growth inhibition [2, 7]","growth inhibition [2, 8]",growth inhibition ([2]; at 50.0 µM),"growth inhibition [3, 7]","growth inhibition [3, 8]",growth inhibition ([3]; at 50.0 µM),"growth inhibition [4, 7]","growth inhibition [4, 8]",growth inhibition ([4]; at 50.0 µM),"growth inhibition [5, 7]","growth inhibition [5, 8]",growth inhibition ([5]; at 50.0 µM),"growth inhibition [6, 7]","growth inhibition [6, 8]",growth inhibition ([6]; at 50.0 µM)
O=S(=O)(Nc1ccnn1-c1ccccc1)c1ccc(N=Cc2c3ccccc3nc3cc(Cl)ccc23)cc1,22%,29%,96.8% (active),12%,12%,96.7% (active),10%,7%,96.4% (active),-1%,-1%,68.7%,17%,17%,67.9%,10%,19%,97.5% (active)
CCOC(=O)NC(c1ccc(C(NC(=O)OCC)P(=O)(O)NC23CC4CC(CC(C4)C2)C3)cc1)P(=O)(O)NC12CC3CC(CC(C3)C1)C2 (configuration not stated),-8%,-6%,60.4%,5%,-10%,84.2% (active),-8%,-24%,81% (active),-30%,-2%,71.8% (active),13%,-7%,91% (active),-31%,-21%,76.4% (active)
CC(=O)OCC(=O)[C@@]1(O)[C@H](C)C[C@H]2[C@@H]3C=C(C)C4=Cc5c(cnn5-c5ccccc5)C[C@]4(C)[C@@]3(F)[C@@H](O)C[C@@]21C,0%,81% (active),82.4% (active),0%,36%,69.5%,35%,91% (active),83.2% (active),19%,88% (active),73.4% (active),-1%,79% (active),24.1%,46%,87% (active),87.7% (active)
Cc1ccc(S(=O)(=O)Oc2ccc3oc4c(CO)ccc(NCCN(C)C)c4c(=O)c3c2)cc1,3%,5%,16.6%,0%,-32%,-17.6%,2%,16%,97.8% (active),1%,7%,-2.35%,3%,4%,-9.25%,3%,14%,43%
OC1(C2CCCCC2)c2ccccc2Cc2ccccc21,6%,80% (active),97.2% (active),13%,76% (active),98% (active),12%,93% (active),96.4% (active),-1%,86% (active),95.4% (active),9%,90% (active),96.8% (active),7%,90% (active),97% (active)
O=C(Nc1c(Cl)cccc1Cl)Oc1cccc2cccnc12,58%,97% (active),88.5% (active),35%,98% (active),90.6% (active),60%,99% (active),90.6% (active),20%,98% (active),88% (active),42%,96% (active),89.4% (active),57%,97% (active),88.3% (active)
O=C1NC2(C=Cc3c(ccc4ccccc34)O2)Oc2ccccc21 (configuration not stated),-12%,-8%,44.5%,-16%,-7%,10%,6%,11%,34%,31%,48%,24.4%,4%,-8%,7.65%,-3%,3%,62%
CSc1cc(C(=O)O)nc(N)n1,4%,-4%,-5.65%,6%,0%,5%,5%,-1%,-21.6%,8%,-1%,28.1%,3%,-4%,-17.1%,4%,-4%,-12.3%
COC(=O)C(CSC(c1ccccc1)(c1ccccc1)c1ccccc1)NC(=O)C(CC(N)=O)NC(=O)OCc1ccccc1 (stereo not drawn) (Cbz-Asn-Cys(Trt)-OMe; configuration not given here),32%,84% (active),73.5% (active),13%,89% (active),68.2%,17%,94% (active),72.5% (active),27%,94% (active),72% (active),15%,94% (active),68.8%,27%,88% (active),68.9%
CCN(CC)CCCNc1nccc2c(C)c3[nH]c4ccncc4c3cc12,41%,54%,59.4%,18%,33%,-2%,38%,43%,-1.7%,19%,23%,10.1%,24%,22%,-6.45%,48%,64%,-36.5%
CCCCOc1c(OCCCC)c(=O)c1=O,78% (active),54%,-13.6%,88% (active),79% (active),-48.5%,14%,19%,-31.6%,37%,48%,16.4%,54%,54%,-26.6%,78% (active),55%,40.5%
CN(C)CCC(=O)/C=C/c1ccccc1,-2%,3%,53%,-1%,5%,38%,-3%,1%,75.9% (active),-2%,1%,38.1%,-3%,11%,61%,-3%,4%,63.1%
COc1ccccc1/C=C\C(=O)c1ccccc1,2%,89% (active),98.7% (active),1%,98% (active),99.4% (active),2%,95% (active),99.2% (active),-4%,57%,89.8% (active),5%,98% (active),98.8% (active),2%,98% (active),98.8% (active)
Nc1nc(-c2ccccc2)c(-c2ccccc2)c(-c2nc(N)nc(-c3ccccc3)c2-c2ccccc2)n1,7%,-3%,-4%,6%,16%,-6%,-1%,0%,-16.9%,21%,12%,2.45%,-1%,-9%,-17.1%,-12%,-16%,7.8%
Nc1ccc(S(=O)(=O)O)c2cccc(S(=O)(=O)O)c12,-2%,-2%,3.45%,-2%,0%,7.4%,-2%,0%,31.5%,-1%,-7%,71.9% (active),0%,2%,27.2%,-1%,-2%,-12.9%
CC(=O)c1c2c(cc3c1CC1(C3)Cc3ccc4c(c3C1=O)CCC4)CCC2 (configuration not stated),3%,1%,-0.85%,7%,5%,17.2%,18%,7%,5.75%,15%,16%,6.8%,12%,39%,55.2%,7%,6%,36.4%
Cc1cc(N)c2ccccc2[n+]1CCCCCCCCCC[n+]1c(C)cc(N)c2ccccc21,42%,98% (active),89.3% (active),47%,95% (active),92.8% (active),98% (active),96% (active),92.3% (active),90% (active),99% (active),91% (active),97% (active),98% (active),91% (active),51%,97% (active),81.3% (active)
Cc1cccc(/C=N/Nc2cc(C)c3ccccc3n2)n1,10%,89% (active),96.8% (active),10%,96% (active),89.2% (active),16%,96% (active),97.8% (active),5%,86% (active),82.3% (active),-5%,95% (active),93.6% (active),14%,96% (active),82.8% (active)
CC(C(=O)O)c1c(-c2ccccc2)ccc2ccccc12 (configuration not stated),37%,3%,38.9%,22%,4%,51.1%,2%,32%,51.5%,-8%,12%,52.1%,6%,14%,38.9%,5%,24%,63.6%
